Laboratory results: PubChem BioAssay (NCATS)
“And” between values parts separate entries of the source, which are not always exact repeats. Equal entries are not always repeated. Inconclusive results are not listed. Some compounds were tested as several samples or in several runs, with calls that do not always agree. Values without a mark were called inactive. The source made the active and inactive calls. Calls follow the shape of the dose curve; as a rule, active = well fitted cell-killing curve with a large enough effect; inconclusive = small, poorly fitted or top-dose-only effect, or effect the other way; inactive = flat fitted curve, though single readings scatter.
% is scaled to controls: 0 for no effect and ±100 for the full control effect; potency is read from the fitted curve at half-maximal effect.

Experiment: qHTS assay for cell viability of HEK293 cells (AID 743288); also: nearly all actives have a fitted effect of over 50% in size
Conditions: ATP luminescence (CellTiter-Glo), 18 h; max response: active compounds read low
Excerpt: National Center for Advancing Translational Sciences [NCATS]
NIH Chemical Genomics Center [NCGC]
U.S. Environmental Protection Agency [EPA]
National Institutes of Environmental Health Sciences [NIEHS]
National Toxicology Program [NTP]
U.S. Food and Drug Administration [FDA]
The CellTiter-Glo Luminescent Cell Viability Assay (Promega, Madison, WI) is a homogeneous method to determine the number of viable cells in culture based on quantitation of the ATP present, which signals the presence of metabolically active cells. This cell viability assay was used to screen environmental chemicals in the Hek293 cell line.
Tox21 Assay Protocol Summary:
Cell viability after compound treatment was measured using a luciferase-coupled ATP quantitation assay (CellTiter-Glo viability assay, Promega, Madison, WI) in parental HEK293 cells. Total intracellular ATP content corresponds to the number of metabolically competent cells after compound treatment. The cells were dispensed at 2,000 cells/5 uL/well in 1,536-well white/solid bottom assay plates using a Flying Reagent Dispenser (Aurora Discovery, San Diego, CA). The cells were incubated a minimum of 5 h at 37 C, followed by the addition of 23 nL of compounds dissolved in DMSO, positive controls or DMSO only using a pintool work station (Kalypsys, San Diego, CA). The assay plates were incubated for 18 h at 37 C, followed by the addition of 5 uL/well of CellTiter-Glo reagent. After 30 min incubation at room temperature, the luminescence intensity of the plates was measured using a ViewLux plate reader (PerkinElmer, Shelton, CT).
Clc1ccc([C@@]2(Cn3cncn3)C[C@H](Br)CO2)c(Cl)c1 showed a max response of -14.4%. Cc1cccc2sc3nncn3c12 gave a max response of -3.66%. With CCOP(=O)(OCC)SCS(=O)(=O)C(C)(C)C the max response was -4.67%. Cc1ccn2nc(S(=O)(=O)Nc3c(F)cccc3F)nc2n1 showed a max response of -3.63%. CCCSC(=O)N(CCC)CCC showed a max response of -7.74%. For O=C(CCl)c1ccccc1, the Potency was 35.5 µM (active) and the max response was -16%. CCOP(=S)(OCC)OC(Cl)C(Cl)(Cl)Cl (stereo not given) showed a max response of -12.8%. Work on O=C(NC(=O)c1c(F)cccc1F)Nc1ccc(Cl)cc1 yielded a max response of -0.376%. With C[C@H]1[C@H](c2ccc(Cl)cc2)SC(=O)N1C(=O)NC1CCCCC1 the max response was -26%. In the case of NS(=O)(=O)C(F)(F)C(F)(F)C(F)(F)C(F)(F)C(F)(F)C(F)(F)C(F)(F)C(F)(F)F, the max response is reported as -13.7%. Work on CCN(CC)C(=O)C(C)Oc1cccc2ccccc12 (stereo not given) yielded a max response of -1.61%. Brc1c(Br)c(Br)c(Br)c(Br)c1Br gave a max response of -0.224%. Compound CCCCC(CC)CO[N+](=O)[O-] (stereo not given) has a max response of 3.43%. For c1ccc2c(c1)oc1ccccc12, the max response was -8.74%. In the case of C=CC(=O)NCO, the max response is reported as -8.84% and -5.85%. Compound O=C(O)C(F)(F)C(F)(F)C(F)(F)C(F)(F)C(F)(F)F has a max response of -9.96%. C=C(C)C(=O)OCC(CC)CCCC (stereo not given) gave a max response of 2.46%. In the case of CN(C)c1ccc(C(=O)c2ccc(N(C)C)cc2)cc1, the max response is reported as -23.3%. CCOC(=O)C(C)OC(=O)c1cc(Oc2ccc(C(F)(F)F)cc2Cl)ccc1[N+](=O)[O-] (stereo not given) gave a max response of -22.9%. For COP(=O)(OC)Oc1nc(Cl)c(Cl)cc1Cl, the max response was -6.19%. With [Cl][Sn]([c]1ccccc1)([c]1ccccc1)[c]1ccccc1 the Potency was 2.82 µM (active). In the case of CCSCc1ccccc1OC(=O)NC, the max response is reported as -9.67%. In the case of CCOC(=O)C(Cl)Cc1cc(-n2nc(C)n(C(F)F)c2=O)c(F)cc1Cl (stereo not given), the max response is reported as -19.9%. CCOP(=O)(O)C(N)=O showed a max response of -8.79%. CCOP(=S)(OCC)SCCl showed a max response of -19.2%. CCCCOC(=O)c1ccccc1C(=O)O showed a max response of 6.89%. In the case of CCNc1nc(NCC)nc(SC)n1, the max response is reported as -5.22%. CCCCCCCCCCCCN(C)C showed a max response of -1.64%. For C[C@@H]1CC[C@@]2(OC1)O[C@H]1[C@@H](O)[C@H]3[C@@H]4CC[C@H]5C[C@@H](O[C@@H]6O[C@H](CO)[C@H](O[C@@H]7O[C@H](CO)[C@@H](O)[C@H](O[C@@H]8OC[C@@H](O)[C@H](O)[C@H]8O)[C@H]7O[C@@H]7O[C@H](CO)[C@@H](O)[C@H](O[C@@H]8O[C@H](CO)[C@@H](O)[C@H](O)[C@H]8O)[C@H]7O)[C@H](O)[C@H]6O)[C@H](O)C[C@]5(C)[C@H]4CC[C@]3(C)[C@H]1[C@@H]2C, the Potency was 25.1 µM (active). Work on Nc1cnn(-c2ccccc2)c(=O)c1Cl yielded a max response of -10.4%. Work on CCOP(=O)(OCC)OC(Cl)C(Cl)(Cl)Cl (stereo not given) yielded a max response of -7.64%. Compound CC(C)OC(=O)C(O)(c1ccc(Br)cc1)c1ccc(Br)cc1 has a max response of -24.4%. In the case of CON=C(C(=O)OC)c1ccccc1CO/N=C(\C)c1cccc(C(F)(F)F)c1, the max response is reported as -22.9%. With O=S1OC[C@@H]2[C@H](CO1)[C@@]1(Cl)C(Cl)=C(Cl)[C@]2(Cl)C1(Cl)Cl (stereo not given in full) the max response was -26.6% and -23.3%. With CSc1nnc(C(C)(C)C)c(=O)n1N the max response was -4.13%. With COc1cnc(OC)n2nc(NS(=O)(=O)c3c(OCC(F)F)cccc3C(F)(F)F)nc12 the max response was -8.21%. For O=C(O)c1nc(Cl)ccc1Cl, the max response was -0.844% and 6.6%. In the case of CC(C)=C[C@@H]1[C@@H](C(=O)OCN2C(=O)C3=C(CCCC3)C2=O)C1(C)C, the max response is reported as -11.5%. CSC1=N[C@@](C)(c2ccccc2)C(=O)N1Nc1ccccc1 showed a max response of -18%.
